From PubChem BioAssay (Tox21) come the findings set out here.

Molecules are shown by their SMILES. Records with an inconclusive call do not appear. A number with no mark means an inactive call. Calls come from the whole dose curve; as a rule, active = well fitted cell-killing curve with a large enough effect in the repeat runs; inconclusive = weak or mixed curves; inactive = flat fitted curve, though single readings scatter.
% is set by controls: 0 for no effect and ±100 for the full control effect.

The assay is described as follows: qHTS assay to identify small molecule antagonists of the estrogen receptor beta (ER-beta) signaling pathway - cell viability counter screen (AID 1259382).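 Note: HEK293T cells carrying ER-beta-UAS-bla reporter stimulated with estradiol; nearly all actives have a fitted effect of over 55% in size.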 As to conditions: ER-beta-UAS-bla HEK293T viability, CellTiter-Glo luminescence, 16 h; series mostly up to 92.4 µM; activity change, negative = cytotoxicity: at the top concentration. Summed up:
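CellTiter-Glo ATP luminescence measured after the LiveBLAzer read in the same wells; ER-beta-UAS-bla HEK293T cells, 16 hr compound treatment with 1nM 17-beta-estradiol agonist at 37C, 5% CO2.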
For orientation: qHTS replaces the single test concentration by a dilution series.
`Nc1nc(-c2ccc([N+](=O)[O-])cc2)cs1`: the “activity change, negative = cytotoxicity” value was 0.016%.
For `Cc1cccc(C)c1NC(=O)c1cc(S(N)(=O)=O)c(Cl)cc1O` the value was 3.08% [at 42.5 µM]; for `CCCCCCCCCCCCCOC(=O)CCSCCC(=O)OCCCCCCCCCCCCC`, 3.4% [at 19 µM]; for `CC(=O)N[C@@H](Cc1ccc(O)cc1)C(=O)O`, 2.66% [at 42.5 µM].
For `CCCCCC` the value was 7.85%; for `Cc1ccccc1S(N)(=O)=O`, 6.64%.
`CCN(CC)CCOC(=O)C(c1ccccc1)c1ccccc1`: the “activity change, negative = cytotoxicity” value was 3.5% [at 42.5 µM].
For `O=S(=O)(O)CO`, the “activity change, negative = cytotoxicity” value was 7.12%.
As to `CC(=O)OCC1=C(C(=O)O)N2C(=O)[C@@H](NC(=O)CSc3ccncc3)[C@H]2SC1`, the “activity change, negative = cytotoxicity” value was 2.9% [at 42.5 µM].
As for `O=C(O)CN1C(=O)c2cccc3cccc(c23)C1=O`, the “activity change, negative = cytotoxicity” value is 4.9% [at 42.5 µM].
For `SCCc1cnccn1` the value was -11.2%.
As to `COc1ccc(C)cc1`, the “activity change, negative = cytotoxicity” value is 8.06%.
`CC(C)c1ccc(C(=O)N=C(N)N)cc1S(C)(=O)=O`: the “activity change, negative = cytotoxicity” value is 0.615% [at 42.5 µM].
As for `O=C1OC(=O)c2c(Br)c(Br)c(Br)c(Br)c21`, the figure is -8.24%.
With `OCC(CO)n1cnc(-c2ccc(F)cc2)c1-c1ccnc(Oc2ccccc2)n1`, the “activity change, negative = cytotoxicity” value was 1.2%.
`C1CCCCC1`: the “activity change, negative = cytotoxicity” value is 8.54%.
Take `Cc1c[nH]c2ccccc12`: the “activity change, negative = cytotoxicity” value was 13.1% [at 42.5 µM].
`O=C(O)CCS`: the “activity change, negative = cytotoxicity” value is 12.5%.
With `Cc1ccc2nc(N)[nH]c(=O)c2c1Sc1ccncc1`, the “activity change, negative = cytotoxicity” value is -21.4% [at 42.5 µM].
As for `O=C(O)CCCc1c[nH]c2ccccc12`, the figure is 2.08%; as for `CCN(CC)CC(=O)Nc1c(C)cccc1C(=O)OC`, 8.61% [at 42.5 µM].
For `CC(C)N=C=NC(C)C` the value was 1.17%; for `CC1CCCO1` (stereo unspecified), 1.59%; for `[Cl][Nd]([Cl])[Cl]`, 0.0207%.
For the compound `CC1=CC[C@@]23C[C@@H]1C(C)(C)[C@@H]2CC[C@H]3C`, the “activity change, negative = cytotoxicity” value was 7.61%.
Regarding `COc1ccc(/C=C/C(=O)c2ccc(OC)cc2OC)cc1`, the “activity change, negative = cytotoxicity” value was -18.5% [at 42.5 µM].
